Test results: PubChem BioAssay (NCATS)
Results filed as inconclusive are left out. Calls of active or inactive are those of the source. The call rests on the fitted dose curve; in most records, active means well fitted cell-killing curve with a large enough effect; inconclusive means small, poorly fitted or top-dose-only effect, or effect the other way; inactive means no such curve, though single readings can be large or run the other way.

Assay: Quantitative highthroughput screen to assess conditional lethalithy of SEM cells grown in Human Plasma-Like Medium with dialyzed fetal bovine serum (HPLM+ds) (AID 1963882); further: nearly all actives have a fitted effect of over 35% in size
Details: SEM B-ALL cells in HPLM+ds, CellTiter-Glo viability, 48 h; series mostly up to 45.8 µM; viability: at the top concentration
Source text: Assay Provider: Jason Cantor Ph.D.
Department of Biochemistry
University of Wisconsin-Madison, Madison, WI, USA
Chemical screening studies have identified drug sensitivities across hundreds of cancer cell lines but most putative therapeutics fail to translate. Discovery and development of drug candidates in models that more accurately reflect nutrient levels in human blood is a major challenge. Here we performed high-throughput screens in conventional versus Human Plasma-Like Medium (HPLM) to identify compounds that were "missed" when screening using the artificial culture condition. Sets of conditional anticancer compounds spanned phases of clinical development and included non-oncology drugs were assessed. […] We also traced conditional phenotypes for several chemotherapeutics to availability of HPLM-specific metabolites and confirmed others for compounds whose reported targets are encoded by nonessential genes. Our findings establish generalizable strategies for exploiting conditional lethality in HPLM to reveal therapeutic candidates and mechanisms of action in cancer cells.
Described herein are the results of each viability screens against three cell lines: NOMO1 (an acute myeloid leukemia cell line); P12-Ichikawa (a T-cell acute lymphoblastic leukemia); and SEM (a B-cell ALL). Each assay was screened using 3 different cell culture media: homemade human plasma-Like medium with 10% dialyzed fetal bovine serum (HPLM+ds); RPMI1640 with 10% untreated FBS and 5mM glucose (RPMI+s); and RPMI1640 with 10% dialyzed fetal bovine serum and 5 mM glucose (RPMI+ds).
PROTOCOL TABLE (as described by Inglese J, Shamu CE and Guy RK. 2007)
SEQUENCE No. (e.g., 1, 2, 3, etc.); […] (e.g., Cells, Incubation, Reagent, etc.); VALUE and DESCRIPTION.
1; Cells; 5 uL; white, solid bottom 1536-well Greiner assay plate.
2; Compounds; 23 nL; Kalypsis pin tool (Wako USA) equipped with a 1536-well pin head to transfer to the assay plates.
3; Incubation; 48 hours; 37C incubation.
4; Reagent; 3 uL; CellTiter Glo (Promega).
5; Incubation; 5 min, room temperature
6; Detection; Luminescence, Viewlux PerkinElmer.
NOTES (numbers refer to Sequence numbers above)
1. Briefly, 5 ul of cell reagent was dispensed using a Multidrop Combi Dispenser. The NOMO1 and SEM cells were plated at 500 cells/well and the P12-Ichikawa line at 1000 cells/well.
2. After seeding the cells, 23 nL of MIPE 4.1 library compounds (in DMSO) were added to each plate using a Kalypsys 1536 Pintool dispenser. Bortezomib at final concentration of […] and DMSO were added to each plate as positive and negative controls respectively. For each screen, MIPE 4.1 compounds were added over an eleven-point concentration range […] in 3-fold dilutions.
3. Each plate was covered with a stainless steel gasketed lid to prevent evaporation and incubated for 48 hour at 37C, 95% relative humidity, and 5% CO2.
4-5. Three microliter CellTilter-GloTM luminescent substrate mix (Promega) reagent was added to the assay plate and incubated at room temperature for 5 min.
6. The luminescence signal was measured using a ViewLux (PerkinElmer) multiplate reader with a 2 second exposure time per plate. Data for each compound were normalized as percent viability such that measurements for DMSO and the empty well controls in each plate were defined as 100% and 0%, respectively.
Potency means the concentration at half of the fitted maximal effect.

Compound	Potency	viability
CC(C)C[C@H](NC(=O)[C@H](CCc1ccccc1)NC(=O)CN1CCOCC1)C(=O)N[C@@H](Cc1ccccc1)C(=O)N[C@@H](CC(C)C)C(=O)[C@@]1(C)CO1	13.2 nM (active)	
N#CC1(c2ccc(NC(=O)c3cccnc3NCc3ccncc3)cc2)CCCC1		85.5% (inactive)
O=C(O)C=Cc1ccc(Cn2ccnc2)cc1		112% (inactive)
Cn1cc(-c2ccc3nnc(Sc4ccc5ncccc5c4)n3n2)cn1		102% (inactive)
COc1nc(-c2ccc3c(c2)OCO3)n(-c2ccc(NC(=O)CSc3ccccc3)cc2)n1		101% (inactive)
CCCCn1c(=O)n(Cc2ccccc2F)c(=O)c2[nH]c(Cc3ccc(NC(C)=O)cc3)nc21		100% (inactive)
O=C(CCCCCCC(=O)Nc1ccccc1)NO	3720 nM (active)	
COc1ccc2[nH]cc(CCNC(C)=O)c2c1		95.7% (inactive)
CCOC(=O)N1CCN([N+]([O-])=NOc2cc(ON=[N+]([O-])N3CCN(C(=O)OCC)CC3)c([N+](=O)[O-])cc2[N+](=O)[O-])CC1		98.5% (inactive)
CC(=O)NC(C)c1ccc(Oc2ccc(OC(C)C)cc2)cc1 (stereo not given)		106% (inactive)
Nc1nccc(-c2ccc3noc(-c4ccc(Cl)cc4)c3c2)n1		86.6% (inactive)
CC=CC1=C(C(=O)O)N2C(=O)[C@H](NC(=O)[C@H](N)c3ccc(O)cc3)[C@@H]2SC1		103% (inactive)
CCN1CCN(Cc2ccc(-c3cc4c(N[C@H](C)c5ccccc5)ncnc4[nH]3)cc2)CC1	16600 nM (active)	
COCCCN1CCC(NC(=O)c2cc(Cl)c(N)c3c2OCC3)CC1		90.3% (inactive)
O=c1oc2c(O)c(O)cc3c(=O)oc4c(O)c(O)cc1c4c23		87.3% (inactive)
COc1cc2c(cc1-c1c(C)noc1C)ncc1[nH]c(=O)n([C@H](C)c3ccccn3)c12	1870 nM (active)	
N#CNC(=NCCCCCCOc1ccc(Cl)cc1)Nc1ccncc1		4.18% (inactive)
NC(=O)c1nnn(Cc2cc(Cl)c(C(=O)c3ccc(Cl)cc3)c(Cl)c2)c1N		85.9% (inactive)
O=C1CCCC(=O)C1C(=O)c1ccc(C(F)(F)F)cc1[N+](=O)[O-]		106% (inactive)
CCc1cc(C(C)=NOCc2ccc(C3CCCCC3)c(C(F)(F)F)c2)ccc1CN1CC(C(=O)O)C1	7430 nM (active)	

Compound	Potency	viability
C=C1C[C@@]2(O)O[C@@]3(C[C@H]2C(C)C)[C@H](C)CC[C@H]13		85.3% (inactive)
O=C1c2cccc(O)c2C(=O)c2c(O)cc(CO)cc21		115% (inactive)
Cc1ccc(C(=O)Nc2cccc(C(F)(F)F)c2)cc1-c1ccc2nc(NCCN3CCOCC3)ncc2c1	4690 nM (active)	
CCN(CC)CCCC(C)Nc1nc(C)cc(Nc2ccc3nc(C)cc(N)c3c2)n1 (stereo not given)		85.1% (inactive)
CNC(=O)c1nn(C)c2c1C(C)(C)Cc1cnc(Nc3ccc(N4CCN(C)CC4)cc3)nc1-2	264 nM (active)	
Cc1nccn1CC1CCc2c(c3ccccc3n2C)C1=O (stereo not given)		84.3% (inactive)
Cn1cc(-c2cnn3c(N)c(Br)c([C@H]4CCCNC4)nc23)cn1	935 nM (active)	
N#CC(c1ccnc(NCCc2cccnc2)n1)c1nc2ccccc2s1 (stereo not given)		87.5% (inactive)
C=CC(=O)N1CCc2ccc(-n3c(=O)ccc4cnc5ccc(-c6cnn(C)c6)cc5c43)cc21	3320 nM (active)	
CNC[C@H](O)c1ccc(O)c(O)c1		69.8% [at 92.2 µM] (inactive)
C[C@H](Cn1cnc2c(N)ncnc21)OCP(=O)(O)O		105% (inactive)
CCCCCOC(=O)Nc1nc(=O)n([C@@H]2O[C@H](C)[C@@H](O)C2O)cc1F (stereo not given in full)		105% (inactive)
Cc1c(CCOc2ccc(C(=O)O)cc2)c2cc(Cl)ccc2n1C(c1ccccc1)c1ccccc1		82.3% (inactive)
NC(=O)c1ccc(I)c([N+](=O)[O-])c1		96.1% (inactive)
Nc1ccc(S(=O)(=O)Nc2ccnn2-c2ccccc2)cc1		96.6% (inactive)
COc1ccc(C(C)=O)c(O)c1		99.2% (inactive)
CCN(CC)CCOc1ccc(Nc2ncc3cc(-c4c(Cl)cccc4Cl)c(=O)n(C)c3n2)cc1	1660 nM (active)	
C[C@@H]1O[C@@H](O[C@H]2CC[C@@]3(C)[C@H](CC[C@@H]4[C@H]3C[C@@H](O)[C@]3(C)[C@@H](C5=CC(=O)OC5)CC[C@]43O)C2)C[C@H](O)[C@@H]1O[C@H]1C[C@H](O)[C@H](O[C@H]2C[C@H](O)[C@@H](O)[C@@H](C)O2)[C@H](C)O1 (stereo in doubt)	95.9 nM (active)	
NCCS(=O)(=O)O		105% (inactive)
O=C(O)[C@@H](c1ccc(OCc2ccc3ccccc3n2)cc1)C1CCCC1		91.6% (inactive)
